Assay outcomes from PubChem BioAssay.
Sm TGR block: inhibitors of Schistosoma mansoni thioredoxin glutathione reductase; Q962Y6; purified TGR, DTNB reduction, TNB absorbance 405 nm; Potency, µM (titrated, usually from 114 µM), for inactives: at the highest dose activity change, negative = inhibition, most hits filed as inhibitors; 360,000 compounds, 3% hits; AID 485364; active = well fitted inhibition curve with a large enough effect; inconclusive = small, poorly fitted or top-dose-only effect; inactive = no such curve, though single readings can be large or run the other way; note: nearly all actives have a fitted effect of over 60% in size
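Kinetic colorimetric format: TGR-catalysed, NADPH-driven DTNB reduction monitored via TNB absorbance. Enzyme dispensed at 20 nM; compound exposure 15 min at room temperature before reaction start.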
Marburg entry inh: Marburg virus entry inhibition | Marburg virus pseudotyped entry inhibition, cell reporter | Potency, µM (doses to about 37.8 µM), inactives show at the top dose activity change, negative = inhibition, usual class: inhibitors | 300,000 compounds, 1.8% hits | AID 540276; calls by dose curve; tested in HEK293 cells
Vaccinia mCherry: inhibitors of vaccinia virus infection (mCherry reporter signal). Potency, µM (top dose mostly 36.5 µM), inactives show at the top dose activity change, negative = inhibition, most hits filed as inhibitors. Vaccinia virus mCherry reporter infection, fluorescence. 310,000 compounds, 0.63% hits; calls by dose curve; tested in A549 cells; note: nearly all actives have a fitted effect of over 35% in size
Vaccinia Venus: inhibitors of vaccinia virus (Venus reporter); Potency, µM (doses to about 36.5 µM), for inactives: at the highest dose activity change, negative = inhibition, hits mostly inhibitors; Vaccinia virus Venus reporter expression, fluorescence; 330,000 compounds, 0.46% hits; calls by dose curve; tested in A549 cells; note: nearly all actives have a fitted effect of over 30% in size
LASV entry inh: inhibitors of Lassa virus binding or cell entry | Lassa virus pseudotype entry inhibition, cell reporter | AID 540256 | 300,000 compounds, 1.2% hits | Potency, µM (titrated, usually from 37.9 µM), for inactives: at the highest dose activity change, negative = inhibition, most hits filed as inhibitors; calls by dose curve; tested in HEK293 cells; note: nearly all actives have a fitted effect of over 50% in size
FMDV inh: blocks foot and mouth disease virus. FMDV antiviral cell-based qHTS. AID 1159524. 410,000 compounds, 1.2% hits. Potency, µM (series often up to 57.9 µM), for the others: at the top dose activity change, negative = inhibition, hits mostly inhibitors; calls by dose curve; tested in HEK293T cells; note: read-out not given here; nearly all actives have a fitted effect of over 45% in size
Active calls of the source: *; i = inactive; ? = inconclusive; . = not tested or not shown; [ ] = dose if it differs, or a comment. In the library only some 5.4% were active in any assay of this set; here they are far more common. % is set by controls: 0 for no effect and ±100 for the full control effect; potency is the fitted concentration of half-maximal effect.

SMILES	Sm TGR block	Marburg entry inh	Vaccinia mCherry	Vaccinia Venus	LASV entry inh	FMDV inh
CCOc1ccc(Cn2c(CNS(=O)(=O)c3cccs3)nc3cccnc32)cc1	-21%	.	-7%	3%	4%[46.1 µM]	40%
COCCCC/C(=N\OCCN)c1ccc(C(F)(F)F)cc1	10%	10µM*	-29%	-18%	6.5µM*	-21%
Cc1ccc(CNC(=O)Cn2ncc3c(C)n(Cc4ccc(Cl)cc4)c(C)c3c2=O)cc1	8%	9%[46.1 µM]	-17%	-29%	19%[46.1 µM]	-19%
CCOc1cccc(N2C(=O)CC(N3CCC(C(N)=O)(N4CCCCC4)CC3)C2=O)c1 (stereo unspecified)	45µM*	18%	-14%	-14%	13%	9%
Nc1nnc(SCC(=O)c2ccco2)s1	-10%	-7%	.	.	2%	13%
O=C(O)CCCNC(=O)/C(=C\C=C\c1ccccc1)NC(=O)c1ccccc1Cl	40µM*	-6%	i	-5%	3%[46.1 µM]	6%
O=C(NC(=S)Nc1ccc([N+](=O)[O-])cc1)c1ccco1	.	.	-24%	0%	.	61%
Cc1ccc(C2/C(=C(/O)c3cnn(-c4ccccc4)c3C)C(=O)C(=O)N2CCN2CCOCC2)o1 (stereo unspecified)	22µM*	10%	.	-10%	?	27%
CCOC(=O)NN=C1C[C@@H](O)[C@@H](O)[C@@H]2[C@H]3C(=O)N(C4CCCCC4)C(=O)[C@@H]3CC[C@H]12	.	20%[14.2 µM]	.	.	?	.
CC(=O)c1ccc(F)c(-c2cc(C)cc3c2OC(CNC(=O)C2CCCCN2C)C3)c1 (stereo unspecified)	.	.	-21%	-7%	.	-14%
COCCn1c(-c2ccco2)nc2nc3ccccc3nc21	7%	2%	3%	13%	-10%	13%
COC(=O)c1ccccc1-c1cc(C)cc2c1OC(CNC(=O)C1CCCO1)C2 (stereo unspecified)	.	.	-20%	-18%	.	-2%
COc1cccc(C2CC(c3ccccc3Cl)n3nc(N)nc3N2)c1 (stereo unspecified)	0%	?	.	.	6%	?
Cc1c(C(=O)N2CCCCCC2)sc2ncnc(NCC3CCCO3)c12 (stereo unspecified)	.	.	i	-12%	.	6%
NC(CCc1ccccc1)c1csc(Nc2cnccn2)n1 (stereo unspecified)	.	.	10µM*	?	.	-16%
CCCOc1ccc(NC(=O)CC2C(=O)N(c3ccc(Cl)cc3)C(=O)N2CCc2ccncc2)cc1 (stereo unspecified)	5%	.	-13%	-9%	25%[46.1 µM]	12%
CC(C)CCOc1cccc(C2c3c(oc4ccccc4c3=O)C(=O)N2CCCN2CCOCC2)c1 (stereo unspecified)	.	.	-10%	-5%	.	3%
COc1ccc2c(c1OC)C(=O)OC2c1ccc(O)cc1 (stereo unspecified)	.	.	-7%	-16%	.	.
COc1ccc(-c2nc3cc(C)ccc3cc2CN(C(=O)c2cc(C)nn2C)C2CC2)cc1OC	.	.	-14%	-17%	.	-4%
Cc1onc(-c2ccccc2Cl)c1C(=O)Nc1ccccc1C(N)=O	-3%[11.4 µM]	-19%	.	-15%	-5%	11µM*
CC1CCCCC12NC(=O)N(CC(=O)Nc1ccc3c(c1)OCO3)C2=O (stereo unspecified)	.	.	i	-10%	.	-15%
O=C(CCN1C(=O)c2ccccc2S1(=O)=O)Nc1ccc2c(c1)OCCO2	-3%	0%	-21%	-13%	1%	.
CC1CCN(c2nc3nonc3nc2Nc2ccc(F)cc2)CC1	-4%[57.1 µM]	?	?	-19%	?	28µM*
COc1ccc(NC(=O)CC2(CC(=O)N3CCOCC3)CCCC2)cc1Cl	-7%	11%	-13%	-11%	-17%	-8%
Cc1cc(=O)c2cc(C(=O)Nc3ccc(C)c(C)c3)ccc2[nH]1	0%	?	-8%	-6%	19%[46.1 µM]	16%
SMILES	Sm TGR block	Marburg entry inh	Vaccinia mCherry	Vaccinia Venus	LASV entry inh	FMDV inh
CSC[C@H]1CN(Cc2ccccc2)C(=O)[C@H]1CC(=O)Nc1ccccc1	.	.	.	.	-8%[46.1 µM]	.
c1ccc2c(c1)[IH]c1ccccc1-2	.	.	?	11µM*	.	?
Cc1cc2c(c(/C=C/C(=O)c3ccccc3)c1)OC1(C=C2)Oc2ccccc2C(=O)N1C (stereo unspecified)	-5%	?	-13%	-5%	?	25µM*
CCOc1ccc(-c2cc(C(=O)N3CCN(C)CC3)c3ccccc3n2)cc1	7%	?	-8%	-3%	-29%	8%
Cc1ccc(NC(=O)c2nc(S(=O)(=O)Cc3ccccc3C)ncc2Cl)cc1C	11µM*	?	-2%	-20%	?	40µM*
O=S(=O)(NCCc1csc2nc(-c3ccc(F)cc3)nn12)c1ccc(Oc2ccccc2)cc1	9%	.	-22%	-19%	-12%[46.1 µM]	-20%
CCCOc1ccc(C(O)(CCC)CCN2CCCCC2)cc1 (stereo unspecified)	32µM*	-29%	-11%[1.46 µM]	-13%	?	0%
O=S1(=O)CCO[C@H]2CCCC[C@@H]2N1Cc1ccccc1F	.	.	i	-11%	.	.
CCc1ccccc1N1CSC2=C(C#N)C(c3cc(OC)c(OC)cc3OC)CC(=O)N2C1 (stereo unspecified)	6.3µM*	?	.	.	3%	17%
COc1ccc(-n2nc3cc(C)c(N)c(Br)c3n2)cc1	40µM*	?	i	-5%	-22%	19%
O=C1CC(N2CCSCC2)C(=O)N1c1cccc(Br)c1 (stereo unspecified)	45µM*	-15%[46.1 µM]	i	-6%	14%[46.1 µM]	8%
O=[N+]([O-])c1ccc(C=NNC(=S)NN=Cc2ccc([N+](=O)[O-])cc2)cc1	.	-5%[46.1 µM]	?	-4%	-7%[46.1 µM]	3%
O=C(O)CN1C(=O)/C(=C/c2ccc(N3CCCCC3)o2)SC1=S	2.8µM*	.	.	.	.	?
Cc1cc(C)c(S(=O)(=O)/N=C2\C=CC(=O)C(Cl)=C2)c(C)c1	4µM*	-22%	.	.	2%	55%
COc1ccccc1C1CN(CC(=O)N2CCC(N3CCOCC3)CC2)Cc2ccccc2O1 (stereo unspecified)	.	.	-3%	-3%	.	5%
Cc1cc(OC(=O)c2ccc(Cl)cc2Cl)nc(C)n1	56µM*	0%	.	.	12%	7%
CCOc1ccc(C(=O)NCCc2ccccc2)cc1	10%	?	i	-4%	8.2µM*	.
Cc1oc(S(=O)(=O)N2CCCCC2)cc1NC(=O)Nc1ccc(F)cc1	10µM*	.	.	.	.	6%
Cc1nn(Cc2ccccc2)c(C)c1NC(=O)CCCn1nc(C)c([N+](=O)[O-])c1C	6%	1%	17%	-6%	?	-20%
COc1ccc(NS(=O)(=O)c2ccc(N3CCOCC3)c(NC(=O)c3ccc(F)cc3)c2)cc1	-10%	3.5µM*	-29%	-22%	?	72%
CC(=O)c1c(O)n(C)c(=S)n(-c2ccccc2)c1=O	1%	3%	.	.	0%	-9%
C=C(NC(=O)C(=C)NC(=O)c1csc(C2=NC3c4csc(n4)C4NC(=O)c5csc(n5)C(C(C)(O)C(C)O)NC(=O)C5CSC(=N5)/C(=C/C)NC(=O)C(C(C)O)NC(=O)c5csc(n5)C3(CC2)NC(=O)C(C)NC(=O)C(=C)NC(=O)C(=C)NC(=O)C(C(C)C)NC2C=Cc3c(C(C)O)cc(nc3C2O)C(=O)OC4C)n1)C(N)=O (stereo unspecified)	.	4µM*	-27%	-21%	6.3µM*	?
COc1cc(C(=O)NCC(c2ccc3c(c2)OCO3)N2CCOCC2)cc(OC)c1OC (stereo unspecified)	4%	.	-1%	-6%	-3%[46.1 µM]	1%
